Experimental data reported in PubChem BioAssay (NCATS).
Several values for one entry are separate records, joined by “and”; a condition that tells them apart may be missing. Identical values can stand only once. Records with an inconclusive call do not appear. Where a call stands in place of a potency, no number is given. Some compounds were tested as several samples or in several runs, with calls that do not always agree. Activity calls are given as the source filed them. Unless noted, the call rests on the fitted dose curve; in most records, active means well fitted curve in the direction sought with a large enough effect; inconclusive means small, poorly fitted or top-dose-only effect, or another doubt; inactive means no such curve, though single readings can be large; an effect the other way counts as inactive or inconclusive.

How the values were obtained:
[1] = target: Voltage-gated inwardly rectifying potassium channel KCNH2 (Homo sapiens) (UniProt Q12809); experiment: qHTS Assay for Small Molecule Inhibitors of the Human hERG Channel Activity (AID 588834);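 further: lower thallium flux fluorescence means stronger hERG block; nearly all actives have a fitted effect of over 50% in size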; further: potency means the concentration at half of the fitted maximal effect
Chain of Voltage-gated inwardly rectifying potassium channel KCNH2 (Homo sapiens) (Q12809 whole entry, looked up): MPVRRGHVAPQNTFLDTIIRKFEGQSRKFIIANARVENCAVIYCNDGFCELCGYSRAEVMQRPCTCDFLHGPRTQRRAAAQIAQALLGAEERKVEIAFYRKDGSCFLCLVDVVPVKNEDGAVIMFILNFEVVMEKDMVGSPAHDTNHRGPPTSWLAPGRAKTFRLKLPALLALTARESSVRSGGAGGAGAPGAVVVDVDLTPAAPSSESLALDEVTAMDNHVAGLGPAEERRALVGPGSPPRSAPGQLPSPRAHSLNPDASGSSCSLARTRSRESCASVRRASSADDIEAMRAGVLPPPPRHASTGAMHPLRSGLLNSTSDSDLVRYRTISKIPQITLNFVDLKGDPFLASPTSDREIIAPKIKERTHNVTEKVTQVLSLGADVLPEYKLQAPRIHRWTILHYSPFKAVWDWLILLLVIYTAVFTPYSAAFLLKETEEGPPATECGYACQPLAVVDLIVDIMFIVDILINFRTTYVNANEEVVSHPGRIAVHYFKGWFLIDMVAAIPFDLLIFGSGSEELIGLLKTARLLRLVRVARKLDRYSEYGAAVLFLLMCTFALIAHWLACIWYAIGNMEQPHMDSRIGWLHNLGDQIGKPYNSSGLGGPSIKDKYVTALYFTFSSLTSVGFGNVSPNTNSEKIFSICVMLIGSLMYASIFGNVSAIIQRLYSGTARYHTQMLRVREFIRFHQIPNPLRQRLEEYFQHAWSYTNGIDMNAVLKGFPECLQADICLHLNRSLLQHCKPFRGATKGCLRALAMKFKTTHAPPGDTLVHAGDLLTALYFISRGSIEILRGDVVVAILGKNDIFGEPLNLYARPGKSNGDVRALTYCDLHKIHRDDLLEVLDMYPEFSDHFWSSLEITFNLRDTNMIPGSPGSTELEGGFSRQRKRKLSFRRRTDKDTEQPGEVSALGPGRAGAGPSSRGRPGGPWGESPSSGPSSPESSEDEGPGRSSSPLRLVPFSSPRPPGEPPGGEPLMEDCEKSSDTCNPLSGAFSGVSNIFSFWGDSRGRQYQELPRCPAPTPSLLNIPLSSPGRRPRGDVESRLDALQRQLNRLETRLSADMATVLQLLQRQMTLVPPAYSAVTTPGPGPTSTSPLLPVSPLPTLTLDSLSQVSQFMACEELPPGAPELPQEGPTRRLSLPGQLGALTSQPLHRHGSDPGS
Summary of the method: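 Blockade is seen as reduced FluxOR thallium-flux fluorescence in U2OS cells expressing hERG from a BacMam construct, in Opti-MEM with 2% FCS. Concentration-response data fitted to the Hill equation for AC50.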

[2] = target: Luciferin 4-monooxygenase (Photinus pyralis) (UniProt P08659); experiment: Biochemical firefly luciferase enzyme assay for NPC (AID 624030);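 further: purified P. pyralis luciferase at 10 nM with luciferin and ATP substrate; series mostly up to about 59 µM; nearly all actives have a fitted effect of over 70% in size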
Chain of Luciferin 4-monooxygenase (Photinus pyralis) (P08659 whole entry, looked up): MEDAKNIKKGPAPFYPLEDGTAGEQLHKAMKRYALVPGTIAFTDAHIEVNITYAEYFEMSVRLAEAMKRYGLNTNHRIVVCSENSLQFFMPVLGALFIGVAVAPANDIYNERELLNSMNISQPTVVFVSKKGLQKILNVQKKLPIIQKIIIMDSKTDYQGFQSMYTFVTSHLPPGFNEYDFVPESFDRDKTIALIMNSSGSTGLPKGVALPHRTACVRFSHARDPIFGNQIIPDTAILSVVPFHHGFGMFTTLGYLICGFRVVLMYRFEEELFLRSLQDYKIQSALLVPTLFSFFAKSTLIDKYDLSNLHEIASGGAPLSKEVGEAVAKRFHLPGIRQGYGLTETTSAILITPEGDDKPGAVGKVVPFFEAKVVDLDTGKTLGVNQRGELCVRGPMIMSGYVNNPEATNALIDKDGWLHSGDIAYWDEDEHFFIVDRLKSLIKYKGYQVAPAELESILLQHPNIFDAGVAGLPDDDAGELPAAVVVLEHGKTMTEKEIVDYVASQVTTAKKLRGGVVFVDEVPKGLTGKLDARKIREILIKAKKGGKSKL
Summary of the method: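 Purified P. pyralis luciferase at 10 nM in 50 mM Tris Acetate (final), luminescence read within 5 minutes of enzyme addition to compounds. Activity normalised to PTC124 versus DMSO; concentration-response curves classed by r2, magnitude and activity.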

[3] = S16 Schwann cell viability assay (CellTiter-Glo assay) (AID 624031); further: nearly all actives have a fitted effect of over 70% in size; further: potency means the concentration at half of the fitted maximal effect
Summary of the method: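 Following overnight culture in 10% FBS DMEM, parental S16 rat Schwann cells are dosed for 24 h at 37 °C. Viability is read as CellTiter-Glo luminescence and expressed as % activity relative to DMSO (0%) and no-cell wells.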

[4] = S16 Schwann cell PMP22 intronic element firefly luciferase assay (AID 624032); further: nearly all actives have a fitted effect of over 30% in size; further: potency means the concentration at half of the fitted maximal effect
Summary of the method: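 Rat S16 Schwann cells stably carrying firefly luciferase driven by a PMP22 intronic element, in 10% FBS, treated 24 h at 37 C. ONE-Glo luminescence normalized to PTC124 control and DMSO (0%); curves classed by r2, magnitude and activity.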

[5] = S16 Schwann cell PMP22 intronic element beta-lactamase assay (AID 624044; calls by dose curve; further: nearly all actives have a fitted effect of over 15% in size; further: potency means the concentration at half of the fitted maximal effect)
Summary of the method: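 Rat S16 Schwann cells with beta-Lac driven by a PMP22 intronic element, compound-treated 24 h at 37 °C. LiveBLAzer FRET B/G read: 460 nm normalized to potassium clavulanate vs DMSO; 535 nm FRET as viability; concentration-effect curves classified.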

[6] = target: Glutaminase kidney isoform, mitochondrial (Homo sapiens) (UniProt O94925); experiment: qHTS for Inhibitors of Glutaminase (GLS): LOPAC Validation (AID 624146); further: nearly all actives have a fitted effect of over 60% in size; further: potency means the concentration at half of the fitted maximal effect
Chain of Glutaminase kidney isoform, mitochondrial (Homo sapiens) (O94925 whole entry, looked up, canonical isoform): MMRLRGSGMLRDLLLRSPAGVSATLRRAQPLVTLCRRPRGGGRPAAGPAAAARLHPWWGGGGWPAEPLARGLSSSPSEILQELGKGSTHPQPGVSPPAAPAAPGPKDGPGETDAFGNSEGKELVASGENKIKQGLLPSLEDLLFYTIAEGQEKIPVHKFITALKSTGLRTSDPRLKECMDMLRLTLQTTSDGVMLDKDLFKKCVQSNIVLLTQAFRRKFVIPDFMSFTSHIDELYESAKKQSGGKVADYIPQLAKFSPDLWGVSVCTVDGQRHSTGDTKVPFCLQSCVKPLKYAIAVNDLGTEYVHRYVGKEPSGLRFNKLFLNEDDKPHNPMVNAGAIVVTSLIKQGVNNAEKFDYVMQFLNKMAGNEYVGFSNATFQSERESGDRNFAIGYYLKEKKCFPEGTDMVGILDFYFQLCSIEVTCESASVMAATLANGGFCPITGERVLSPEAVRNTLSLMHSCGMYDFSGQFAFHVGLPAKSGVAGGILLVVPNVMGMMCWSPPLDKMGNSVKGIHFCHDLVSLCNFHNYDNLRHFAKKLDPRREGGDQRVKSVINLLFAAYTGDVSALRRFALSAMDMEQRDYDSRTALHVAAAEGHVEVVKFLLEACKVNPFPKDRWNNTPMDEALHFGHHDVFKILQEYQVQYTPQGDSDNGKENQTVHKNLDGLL
Summary of the method: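 Compounds were pin-transferred onto hKGA, after which L-glutamine (1 mM solution) and a detection mix of glutamate oxidase, HRP and Amplex Red were added. Initial and 30 min RT fluorescence reads were collected.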

[7] = qHTS of Trypanosoma Brucei Inhibitors: LOPAC Validation (AID 624147)
Summary of the method: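 Glycolytic pyruvate kinase of T. brucei was incubated with substrate, test compound and 130 uM ADP for 45 minutes at room temperature. Luminescent Kinase-Glo Plus signal was measured after 10 minutes.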

[8] = qHTS assay for small molecule antagonists of retinoid X receptor alpha signaling (AID 588546; active means well fitted inhibition curve with a large enough effect in the signal ratio, with a control signal flat, not every such curve was filed as active; the % refers to the signal ratio;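 further: cells stimulated with 9-cis-retinoic acid as agonist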); conditions: HEK293T RXRa-UAS-bla, beta-lactamase ratio, antagonist mode; measured here: W530 green channel, cytotoxicity proxy
Summary of the method: (§1)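 Beta-lactamase reporter inhibition, read as CCF4 fluorescence ratio (ex 405, em 460/530 nm) after 2 h at RT. HEK293T UAS-bla cells, 2500/well, were stimulated with 9-cis-RA at 500 or 100 nM final alongside test compound for 18 h at 37 C.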

[9] = target: Retinoic acid receptor RXR-alpha (Homo sapiens) (UniProt P19793); experiment: as above; conditions: HEK293T RXRa-UAS-bla, beta-lactamase ratio, antagonist mode
Chain of Retinoic acid receptor RXR-alpha (Homo sapiens) (P19793 whole entry, looked up): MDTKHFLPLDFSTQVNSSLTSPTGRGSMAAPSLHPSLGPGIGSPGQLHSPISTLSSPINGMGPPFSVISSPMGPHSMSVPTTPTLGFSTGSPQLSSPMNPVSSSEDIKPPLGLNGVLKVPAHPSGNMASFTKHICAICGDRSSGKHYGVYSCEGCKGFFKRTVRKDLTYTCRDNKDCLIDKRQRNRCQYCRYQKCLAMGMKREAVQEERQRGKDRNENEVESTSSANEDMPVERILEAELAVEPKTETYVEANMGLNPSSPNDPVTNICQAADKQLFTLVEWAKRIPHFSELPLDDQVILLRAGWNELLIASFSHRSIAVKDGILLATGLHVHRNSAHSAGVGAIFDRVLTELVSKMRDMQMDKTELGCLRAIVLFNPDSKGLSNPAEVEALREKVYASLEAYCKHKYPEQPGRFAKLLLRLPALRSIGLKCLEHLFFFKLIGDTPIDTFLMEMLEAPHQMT
Summary of the method: as §1

[10] = target: Thyroid hormone receptor beta (Homo sapiens) (UniProt P10828); experiment: qHTS assay for small molecule antagonists of thyroid hormone receptor beta signaling (AID 588547; active means well fitted inhibition curve with a large enough effect in the signal ratio, with a control signal flat, not every such curve was filed as active; the % refers to the signal ratio;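 further: cells stimulated with 0.4 nM T3 agonist during compound exposure; series mostly up to about 77 µM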); conditions: TR-UAS-bla HEK293, beta-lactamase ratio, antagonist mode, 18 h
Chain of Thyroid hormone receptor beta (Homo sapiens) (P10828 whole entry, looked up): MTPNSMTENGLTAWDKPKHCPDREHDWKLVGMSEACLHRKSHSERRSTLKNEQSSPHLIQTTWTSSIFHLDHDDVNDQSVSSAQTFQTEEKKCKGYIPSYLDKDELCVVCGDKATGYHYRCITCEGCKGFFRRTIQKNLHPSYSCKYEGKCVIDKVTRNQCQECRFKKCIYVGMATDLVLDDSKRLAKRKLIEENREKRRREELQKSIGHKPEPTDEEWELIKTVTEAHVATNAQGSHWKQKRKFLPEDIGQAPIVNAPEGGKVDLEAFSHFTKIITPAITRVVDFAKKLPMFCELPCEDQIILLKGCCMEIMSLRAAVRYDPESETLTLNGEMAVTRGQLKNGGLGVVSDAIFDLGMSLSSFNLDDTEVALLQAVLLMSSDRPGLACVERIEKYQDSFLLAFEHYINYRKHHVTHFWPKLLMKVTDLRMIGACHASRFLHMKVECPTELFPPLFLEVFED
Summary of the method: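 TR-UAS-bla GripTite HEK293 cells in 2% charcoal/dextran FBS medium; compounds 0.59 nM to 92 uM with T3 at 0.4nM final, 18 h at 37 C. Beta-lactamase read by CCF4 fluorescence (460/530 nm); Hill fits gave IC50 and efficacy.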

Row | Structure (SMILES) | Potency [1] | Potency [2] | Potency [3] | Potency [4] | Potency [5] | Potency [6] | outcome [7] | max response [8] | max response [9] | activity change % (negative = inhibition) [10]
1 | NC(N)=NC(=O)Cc1c(Cl)cccc1Cl | inactive | inactive | inactive | inactive | inactive | inactive | inactive |  |  | 
2 | CC(N=C(NC#N)Nc1ccncc1)C(C)(C)C (stereo not given) | inactive | inactive | inactive | inactive | inactive | inactive | inactive |  |  | 
3 | CCCN1C[C@H](CSC)C[C@@H]2c3cccc4[nH]cc(c34)C[C@H]21 | 12.6 µM (active) and 2 µM (active) | inactive | inactive | inactive | inactive | inactive | inactive |  |  | 
4 | NC(=Nc1ccccc1)Nc1ccccc1 |  | inactive | inactive | inactive |  |  |  | -5.44% and -1.29% | -22.5% (inactive) and -7.28% (inactive) | -0.182% (inactive)
5 | Cc1ccc(S(=O)(=O)NC(=O)NN2CCCCCC2)cc1 |  | inactive | inactive | inactive | inactive | 10 µM (active) | inactive | -4.69% | -7.05% (inactive) | 5.89% (inactive)
6 | c1cnc(N2CCN(Cc3ccc4c(c3)OCO4)CC2)nc1 | inactive | inactive | inactive | inactive | inactive |  | inactive |  |  | 
7 | O=c1[nH]c(=O)n([C@H]2C[C@H](O)[C@@H](CO)O2)cc1Br | inactive | inactive | inactive | 4.05 µM (active) | 7.94 µM (active) | inactive | inactive | 11.1% | 7.58% (inactive) | 7.23% (inactive)
8 | CC(C)(Oc1ccc(CCNC(=O)c2ccc(Cl)cc2)cc1)C(=O)O |  | inactive | inactive | inactive |  | inactive | inactive | 1.78% | -3.89% (inactive) | 12.2% (inactive)
9 | CCCCOCCOCCOCc1cc2c(cc1CCC)OCO2 |  | inactive | inactive | inactive | inactive |  |  | -2.81% and -3.67% | -27.1% (inactive) and 3.9% (inactive) | 4.23% (inactive) and -22.6% (inactive)
10 | CCN(CC)CCOCCOC(=O)C1(c2ccccc2)CCCC1 | 12.6 µM (active) | inactive | inactive | inactive | inactive | inactive | inactive |  |  | 
11 | CN(C)[C@@H]1C(=O)C(C(N)=O)=C(O)[C@@]2(O)C(=O)C3=C(O)c4c(O)ccc(Cl)c4[C@@H](O)[C@H]3C[C@@H]12 | inactive |  |  |  |  |  |  |  |  | 
12 | C[C@]12C=CC(=O)C=C1CC[C@H]1[C@@H]3C[C@@H](O)[C@](O)(C(=O)CO)[C@@]3(C)C[C@H](O)[C@@]12F |  |  |  |  |  | inactive | inactive | -1.48% | -2.06% (inactive) | -4.06% (inactive)
13 | C[C@]12CCC(=O)C=C1CC[C@@H]1[C@@H]2CC[C@@]2(C)[C@H]1CC[C@]2(O)C(=O)CO | inactive | inactive | inactive | inactive |  | inactive |  |  |  | 
14 | CC(=O)Oc1cc(C(C)C)c(OCCN(C)C)cc1C | inactive | inactive | inactive | inactive |  | inactive | inactive |  |  | 
15 | NC(N)=N/N=C/c1c(Cl)cccc1Cl | 1.41 µM (active) | inactive | inactive | inactive |  | inactive |  |  |  | 
16 | CNC1(C)C2CCC(C2)C1(C)C (stereo not given) | inactive | inactive | inactive | inactive |  | inactive | inactive |  |  | 
17 | CN(C(=O)CCCOc1ccc2[nH]c(=O)ccc2c1)C1CCCCC1 | inactive | inactive | inactive |  | inactive | inactive | inactive |  |  | 
18 | CCn1cc(C(=O)O)c(=O)c2cc3c(cc21)OCO3 | inactive | inactive | inactive | inactive |  | inactive | inactive |  |  | 
19 | O=C(O)CN(CCOCCOCCN(CC(=O)O)CC(=O)O)CC(=O)O | inactive | inactive | inactive | inactive |  | inactive | inactive |  |  | 
20 | OCCN1CCN(CC/C=C2/c3ccccc3Sc3ccc(C(F)(F)F)cc32)CC1 | 2.82 µM (active) and 501 nM (active) | inactive | 22.8 µM (active) |  | inactive | inactive |  |  |  | 
21 | C[N+](C)(C)CCOC(=O)CCC(=O)OCC[N+](C)(C)C | inactive | inactive | inactive | inactive |  | inactive |  |  |  | 
22 | NC(=O)c1ncn([C@@H]2O[C@H](CO)[C@@H](O)[C@H]2O)c1O | inactive | inactive | inactive | inactive |  | inactive |  |  |  | 
23 | NC/C=C/C(=O)O | inactive | inactive | inactive | inactive |  | inactive | inactive |  |  | 
24 | Cc1nc2sccn2c(=O)c1CCN1CCC(=C(c2ccc(F)cc2)c2ccc(F)cc2)CC1 | 0.0708 µM (active) | inactive | inactive |  | inactive | inactive |  |  |  | 
26 | C[N+](C)(C)CCOC(N)=O | inactive | inactive | inactive | inactive |  | inactive |  |  |  | 
